# Laboratory results as given in PMC7862700, “An all-to-all approach to the identification of sequence-specific readers for epigenetic DNA modifications on cytosine”.
# What was measured:
# Assay in all cases: DAPPL (digital affinity profiling via proximity ligation, sequencing); 10 mM Tris-HCl pH 7.5, 50 mM NaCl, 1 mM DTT, 4% glycerol, room temperature, 30 min; GST-TFs on glutathione beads, 16-mer random dsDNA library, 0.1% formaldehyde crosslink after washing; high values mean tight binding
# Conditions in all cases: protein: recombinant; tags: N-terminal GST; dsDNA, one strand shown
# FLI1 = target: T1, FLI1 (Homo sapiens, UniProt Q01543 1-452)
# T1 sequence: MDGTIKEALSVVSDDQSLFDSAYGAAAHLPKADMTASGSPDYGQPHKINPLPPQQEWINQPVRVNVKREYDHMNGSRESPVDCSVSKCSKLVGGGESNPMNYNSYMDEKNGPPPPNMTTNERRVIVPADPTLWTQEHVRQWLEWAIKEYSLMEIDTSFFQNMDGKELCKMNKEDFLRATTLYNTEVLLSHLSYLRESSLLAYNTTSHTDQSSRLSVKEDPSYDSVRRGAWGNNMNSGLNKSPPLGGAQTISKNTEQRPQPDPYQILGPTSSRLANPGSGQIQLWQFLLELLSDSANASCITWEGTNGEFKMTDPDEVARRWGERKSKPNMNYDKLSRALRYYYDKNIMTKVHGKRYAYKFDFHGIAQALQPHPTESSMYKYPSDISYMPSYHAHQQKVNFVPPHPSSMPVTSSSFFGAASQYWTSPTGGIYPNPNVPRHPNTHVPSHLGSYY
# Outline: (§1)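 In yeast, human transcription factors were expressed with a GST fusion, then pulled down on glutathione beads and given DNA barcodes. Pooled with a tag-only sample, they were exposed to 200 nmole of a 16-mer random double-stranded DNA library (Tris/NaCl/DTT/glycerol buffer, room temperature, 30 min), washed, crosslinked with 0.1% formaldehyde, proximity-ligated using BsaI/T4 ligase for 1 h at 37 °C, PCR-amplified and read on an Illumina NextSeq500. Each hexamer's frequency of reads for a factor, divided by the matching frequency for the tag-only sample, gives the binding signal.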
# ELK1 = target: T2, ELK1 (Homo sapiens, UniProt P19419 1-428)
# T2 sequence: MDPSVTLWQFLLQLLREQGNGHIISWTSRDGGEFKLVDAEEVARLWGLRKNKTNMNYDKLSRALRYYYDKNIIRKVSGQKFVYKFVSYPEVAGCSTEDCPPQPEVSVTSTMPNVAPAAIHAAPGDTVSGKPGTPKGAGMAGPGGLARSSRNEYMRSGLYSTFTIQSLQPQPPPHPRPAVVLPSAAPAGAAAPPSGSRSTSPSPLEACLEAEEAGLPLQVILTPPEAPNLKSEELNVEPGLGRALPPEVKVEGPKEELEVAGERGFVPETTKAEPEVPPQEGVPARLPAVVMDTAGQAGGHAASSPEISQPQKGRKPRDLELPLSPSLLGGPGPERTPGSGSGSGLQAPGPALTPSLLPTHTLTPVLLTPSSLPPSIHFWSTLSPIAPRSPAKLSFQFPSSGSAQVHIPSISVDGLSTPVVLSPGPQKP
# Outline: as §1
# GABPA = target: T3, GABPA (Homo sapiens, UniProt Q06546 1-454)
# T3 sequence: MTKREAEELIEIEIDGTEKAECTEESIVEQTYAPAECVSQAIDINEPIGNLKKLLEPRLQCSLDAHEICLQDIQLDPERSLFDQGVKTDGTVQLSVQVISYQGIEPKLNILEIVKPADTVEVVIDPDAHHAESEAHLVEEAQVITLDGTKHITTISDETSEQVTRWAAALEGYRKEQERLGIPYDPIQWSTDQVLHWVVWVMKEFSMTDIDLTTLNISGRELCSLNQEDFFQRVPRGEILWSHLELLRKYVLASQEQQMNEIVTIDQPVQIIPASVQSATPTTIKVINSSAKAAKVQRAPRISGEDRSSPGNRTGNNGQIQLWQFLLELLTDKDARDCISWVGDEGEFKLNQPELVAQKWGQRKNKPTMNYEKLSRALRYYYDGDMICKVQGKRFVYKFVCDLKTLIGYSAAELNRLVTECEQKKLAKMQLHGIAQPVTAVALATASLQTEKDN
# Outline: as §1
# ERG = target: T4, ERG (Homo sapiens, UniProt P11308 1-479)
# T4 sequence: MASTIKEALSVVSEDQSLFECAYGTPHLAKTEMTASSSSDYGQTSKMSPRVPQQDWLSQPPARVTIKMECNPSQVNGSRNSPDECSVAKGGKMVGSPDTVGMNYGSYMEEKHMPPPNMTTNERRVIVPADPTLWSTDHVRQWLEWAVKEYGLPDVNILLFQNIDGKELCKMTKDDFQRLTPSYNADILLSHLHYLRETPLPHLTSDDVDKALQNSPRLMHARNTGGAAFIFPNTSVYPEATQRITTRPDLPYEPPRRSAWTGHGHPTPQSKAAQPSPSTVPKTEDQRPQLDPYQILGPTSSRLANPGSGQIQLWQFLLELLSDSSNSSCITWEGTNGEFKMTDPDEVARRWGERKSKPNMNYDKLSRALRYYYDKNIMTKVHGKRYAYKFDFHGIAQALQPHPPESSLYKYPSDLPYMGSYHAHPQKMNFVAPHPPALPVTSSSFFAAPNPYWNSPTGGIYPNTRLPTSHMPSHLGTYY
# Outline: as §1
# ELF1 = ELF1 (Homo sapiens, UniProt P32519 1-619)
# Chain of ELF1 (P32519 whole entry): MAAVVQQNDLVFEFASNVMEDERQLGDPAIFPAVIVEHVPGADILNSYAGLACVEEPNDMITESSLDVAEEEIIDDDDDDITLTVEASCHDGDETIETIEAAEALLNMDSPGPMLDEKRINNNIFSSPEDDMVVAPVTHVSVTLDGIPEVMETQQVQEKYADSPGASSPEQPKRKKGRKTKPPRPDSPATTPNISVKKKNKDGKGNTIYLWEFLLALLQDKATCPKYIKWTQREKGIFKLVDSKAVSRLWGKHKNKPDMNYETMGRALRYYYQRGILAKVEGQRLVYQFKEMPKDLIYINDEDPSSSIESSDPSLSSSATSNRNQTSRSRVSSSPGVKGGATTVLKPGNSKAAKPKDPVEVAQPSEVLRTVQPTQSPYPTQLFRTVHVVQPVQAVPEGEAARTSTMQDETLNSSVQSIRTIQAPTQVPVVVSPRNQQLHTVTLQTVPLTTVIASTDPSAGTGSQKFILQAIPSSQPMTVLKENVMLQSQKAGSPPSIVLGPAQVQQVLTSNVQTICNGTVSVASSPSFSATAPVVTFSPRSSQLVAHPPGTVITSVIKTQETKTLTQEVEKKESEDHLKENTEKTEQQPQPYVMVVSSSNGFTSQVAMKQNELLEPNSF
# Outline: as §1
# EHF = target: T5, EHF (Homo sapiens, UniProt Q9NZC4 1-300)
# T5 sequence: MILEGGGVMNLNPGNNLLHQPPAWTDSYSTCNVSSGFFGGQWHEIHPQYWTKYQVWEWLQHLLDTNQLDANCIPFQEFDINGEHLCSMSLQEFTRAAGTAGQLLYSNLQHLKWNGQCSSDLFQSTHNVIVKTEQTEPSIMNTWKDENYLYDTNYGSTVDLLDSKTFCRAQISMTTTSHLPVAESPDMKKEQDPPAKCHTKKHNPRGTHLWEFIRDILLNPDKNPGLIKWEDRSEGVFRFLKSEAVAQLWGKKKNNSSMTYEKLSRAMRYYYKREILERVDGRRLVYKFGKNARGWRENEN
# Outline: as §1
# SPI1 = SPI1 (Homo sapiens, UniProt P17947 1-270)
# Outline: as §1
# SPIB = SPIB (Homo sapiens, UniProt Q01892 1-262)
# Chain of SPIB (Q01892 whole entry): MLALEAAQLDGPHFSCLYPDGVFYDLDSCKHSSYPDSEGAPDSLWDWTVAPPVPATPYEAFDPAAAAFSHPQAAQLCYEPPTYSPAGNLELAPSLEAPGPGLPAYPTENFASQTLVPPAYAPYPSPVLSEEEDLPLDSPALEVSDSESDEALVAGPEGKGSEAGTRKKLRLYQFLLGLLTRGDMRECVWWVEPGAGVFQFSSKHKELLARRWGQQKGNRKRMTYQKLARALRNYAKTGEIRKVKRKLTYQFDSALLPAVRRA
# Outline: as §1
# ELK3 = target: T6, ELK3 (Homo sapiens, UniProt P41970 1-407)
# T6 sequence: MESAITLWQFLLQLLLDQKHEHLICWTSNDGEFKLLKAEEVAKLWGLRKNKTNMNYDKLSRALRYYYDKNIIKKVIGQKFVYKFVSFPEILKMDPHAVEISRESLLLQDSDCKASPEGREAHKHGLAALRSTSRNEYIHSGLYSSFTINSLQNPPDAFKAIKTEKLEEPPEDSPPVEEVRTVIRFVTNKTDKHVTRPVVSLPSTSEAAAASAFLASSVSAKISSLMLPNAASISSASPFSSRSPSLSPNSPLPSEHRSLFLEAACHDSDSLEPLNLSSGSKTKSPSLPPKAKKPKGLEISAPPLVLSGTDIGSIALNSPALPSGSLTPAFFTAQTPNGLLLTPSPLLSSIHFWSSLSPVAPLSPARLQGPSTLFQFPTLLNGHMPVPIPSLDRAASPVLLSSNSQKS
# Outline: as §1
sequence,measurement,setting,value
CTGACA,binding signal,FLI1,"1.19 fold enrichment (6-mer frequency, TF over GST control)"
same,binding signal,ELK1,"1.18 fold enrichment (6-mer frequency, TF over GST control)"
same,binding signal,GABPA,"1.2 fold enrichment (6-mer frequency, TF over GST control)"
same,binding signal,ERG,"1.22 fold enrichment (6-mer frequency, TF over GST control)"
same,binding signal,ELF1,"1.27 fold enrichment (6-mer frequency, TF over GST control)"
same,binding signal,EHF,"1.32 fold enrichment (6-mer frequency, TF over GST control)"
same,binding signal,SPI1,"1.26 fold enrichment (6-mer frequency, TF over GST control)"
same,binding signal,SPIB,"1.17 fold enrichment (6-mer frequency, TF over GST control)"
same,binding signal,ELK3,"1.24 fold enrichment (6-mer frequency, TF over GST control)"
